The values below come from PubChem BioAssay AID492973 (The Scripps Research Institute Molecular Screening Center, 2010).

What is called inhibition is how much of the control response was suppressed.

A number with no mark means an inactive call. Activity calls are given as the source filed them.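 Rule for the calls: active = inhibition above 50% of the enzyme in parasite cell lysate; inactive = the rest.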

This test can be described thus: PfM17LAP inhibitors in parasite extract, late-stage follow-up, cell lysate, fluorescence, Plasmodium falciparum lysate, powder samples (AID 492973). The settings on record: P. falciparum cell lysate, H-Leu-NHMec fluorescence; at 5 µM; active compounds read high.
In the case of `COc1ccc(-c2cc(=O)[nH][nH]2)cc1`, the inhibition was 22%.

Take `COc1cc(NC(=O)CSc2nc3cc(C)ccc3cc2C)c(C(=O)O)cc1OC`: the inhibition is 64% (active). Take `CCc1cc2ccc(C)cc2nc1SCC(=O)Nc1cc(OC)c(OC)cc1C(=O)O`: the inhibition was 69% (active). On to `COC(=O)c1c(-c2cc(C)ccc2C)csc1NC(=O)[C@@H]1CC=CC[C@@H]1C(=O)O`, for which the inhibition was 64% (active).

Turning to `COc1ccc(-c2cc(=O)[nH][nH]2)cc1OC`, the inhibition was 8%. In the case of `CCN(CC)c1ccc(NC(=O)CSc2nc(C)cc(=O)[nH]2)cc1`, the inhibition is 52% (active). The same measure for `CCOc1ccc(NC(=O)Nc2cccs2)cc1`: 48%; for `CCOc1cccc(-c2cc(=O)[nH][nH]2)c1`: 43%.

With `CCc1ccc(Nc2nnc(SC3CCOC3=O)s2)cc1` (stereo not given), the inhibition is 43%. The same measure for `CCOc1ccc(NC(=O)Nc2ccc3nccnc3c2)cc1`: 25%; for `O=C(CSc1nccc(=O)[nH]1)Nc1ccc(Br)c(Cl)c1`: 43%. The same measure for `O=C(Nc1cc(Cl)ccc1Cl)[C@H]1CC=CC[C@H]1C(=O)O`: 9%. The same measure for `COC(=O)c1cccc(NC(=O)CSc2nc(C)cc(=O)[nH]2)c1`: 26%. Regarding `CCCCc1c(O)nc(SCC(=O)Nc2ccc3c(c2)CCC3)[nH]c1=O`, the inhibition was 21%. The same measure for `COc1ccc(NC(=O)CSC2=NC(=O)CC(C)=N2)cc1`: 27%; for `N#Cc1c(NC(=O)[C@@H]2C3C=CC(C3)[C@@H]2C(=O)O)sc2c1CCCCC2` (stereo not given in full): 30%. The same measure for `COc1ccc2nc(SCC(=O)Nc3cc(OC)c(OC)cc3C(=O)O)c(C)cc2c1`: 66% (active). The same measure for `COC(=O)c1c(-c2ccc(C)cc2)csc1NC(=O)[C@H]1CC=CC[C@H]1C(=O)O`: 58% (active); for `COC(=O)c1c(-c2ccco2)csc1NC(=O)[C@H]1CC=CC[C@H]1C(=O)O`: 51% (active); for `O=C(CSc1nnc(Nc2ccccc2)s1)NN1C(=O)NC2(CCCCC2)C1=O`: 57% (active). `Cc1ccc(-n2c(C)cc(C(=O)COC(=O)c3ccc[nH]c3=O)c2C)cc1C`: the inhibition was 54% (active). The same measure for `Cc1ccc(-n2c(C)cc(C(=O)COC(=O)c3ccc[nH]c3=O)c2C)cc1`: 43%. The same measure for `Cc1ccc(Nc2nnc(SCc3cc(=O)n4ccsc4n3)s2)c(C)c1`: 22%; for `CCOC(=O)c1c(NC(=O)[C@@H]2C3CCC(O3)[C@@H]2C(=O)O)sc(C)c1-c1ccc(C)cc1` (stereo not given in full): 29%; for `O=C(Nc1cccc(Cl)c1)[C@H]1CC=CC[C@H]1C(=O)O`: 24%.
